BRCA1 expr up = activators of BRCA1 expression. MCF7-BRCA1-FFLuc reporter, luminescence, 48 h; response scale: scaled: vehicle 0%, 10 µM genistein 100%. Potency, µM (doses to about 46.1 µM), hits mostly activators. 380,000 tested, 1.1% active. AID 624202; also: nearly all actives have a fitted effect of over 80% in size
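Quantitative HTS in MCF7 cells stably reporting BRCA1 expression via firefly luciferase. Compound treatment lasts 48 h at 37 °C in phenol-red free MEM. Activation is expressed relative to genistein at 10 microM and DMSO.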
Integrin act MD = integrin-mediated muscular dystrophy alleviation activation; 350,000 tested, 0.064% active; AID 624291; Potency, µM (doses to about 38.3 µM), hits mostly activators; alpha7betagal myoblasts, beta-gal FDG fluorescence, 48 h; also: nearly all actives have a fitted effect of over 60% in size
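Alpha7betagal+/- myoblasts (passage 13) were plated 16-24 hr, then exposed to compounds (1:260 dilution of DMSO stock) for 48 hours at 37C. After MPER lysis, β-galactosidase reporter activity was read as FDG fluorescence (ex 480/em 540) after 30 minutes.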
HEK293 tox = cytotoxicity counter-screen for GLP-1 receptor inverse agonists; Potency, µM (top dose mostly 38.3 µM), hits mostly inhibitors; 410,000 tested, 0.13% active; HEK293 cAMP-luciferase reporter cells, luminescence, 24 h;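 also: loss of luciferase light is scored as toxicity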
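To flag toxic compounds, the library was rerun on cells for 24 hr at 37 deg C and 5% CO2. Viability-linked luminescence was captured 12 min after adding luciferase detection reagent.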
GLP-1R inv ag = acts as inverse agonist at human GLP-1 receptor | 410,000 tested, 1.6% active | AID 624417 | Potency, µM (highest dose often 38.3 µM), actives largely listed as inhibitors | HEK293 GLP-1R CRE-luciferase, luminescence, 24 h; GLP-1R form is constitutively active | P43220; also: nearly all actives have a fitted effect of over 55% in size
Target sequence (P43220 whole entry, looked up): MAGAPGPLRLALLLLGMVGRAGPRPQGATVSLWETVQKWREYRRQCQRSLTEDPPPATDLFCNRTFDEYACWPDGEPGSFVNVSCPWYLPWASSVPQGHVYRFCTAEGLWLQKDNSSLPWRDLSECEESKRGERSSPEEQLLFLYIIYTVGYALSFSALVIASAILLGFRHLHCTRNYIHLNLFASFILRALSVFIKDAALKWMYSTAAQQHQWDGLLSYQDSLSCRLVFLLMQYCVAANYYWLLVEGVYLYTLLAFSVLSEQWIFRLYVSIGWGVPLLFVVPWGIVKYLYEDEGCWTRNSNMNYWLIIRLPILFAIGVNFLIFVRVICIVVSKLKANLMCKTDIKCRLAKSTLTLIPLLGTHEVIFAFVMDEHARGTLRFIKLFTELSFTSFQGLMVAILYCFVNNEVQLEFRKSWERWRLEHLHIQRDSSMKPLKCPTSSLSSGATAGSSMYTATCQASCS
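Luminescence readout: a drop in cAMP-driven luciferase signal flags inverse agonism at a constitutively active GLP-1R stably expressed in HEK293. Compound exposure lasted 24 hr at 37 deg C, 5% CO2.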
GLP-1R agonist = activates the human GLP-1 receptor; P43220; HEK293 GLP-1R CRE-luciferase, luminescence, 4-6 h; cells express a hypersensitive GLP-1R form; Potency, µM (highest dose often 45.6 µM), usual class: activators; 380,000 tested, 0.007% active; AID 624172
Hits are given with their value; . = inactive; ? = inconclusive; / = no result given; [ ] = dose if it differs, or a comment. Most compounds without a hit are left out; they make up all but 2.7% or so of the library. Calls follow the shape of the dose curve; as a rule, active = well fitted curve in the direction sought with a large enough effect; inconclusive = small, poorly fitted or top-dose-only effect, or another doubt; inactive = no such curve, though single readings can be large; an effect the other way counts as inactive or inconclusive.

SMILES	BRCA1 expr up	Integrin act MD	HEK293 tox	GLP-1R inv ag	GLP-1R agonist
O=C(Nc1ccc2ncccc2c1)c1ccccc1Br	7.1µM	.	.	.	.
Cc1ccn2c(c1)nc(=S)n2C(=O)c1ccccc1	.	.	.	2.5µM	.
Cc1sc2nc(C3CC3)nc(N3CCN(C(=O)c4ccc(F)cc4)CC3)c2c1C	.	.	.	10µM	.
CCCCc1nc(NCCNC(=O)c2ccccc2)c(C#N)c2c1CSC(C)(C)C2	.	.	?	8.9µM	.
COc1ccc(/C=N/NC(=O)Cc2csc(Nc3cccc(C(F)(F)F)c3)n2)cc1C	.	.	?	7.9µM	.
c1ccc(NC2=Nc3ccccc3CS2)cc1	3.5µM	.	.	.	.
Cc1nc2cc(-c3ccc(Br)cc3)[nH]n2c(=O)c1Cl	4.5µM	.	.	.	.
C=C[C@]1(C)C[C@@H](OC(=O)CO)[C@]2(C)C(C)CC[C@]3(CCC(=O)[C@H]32)[C@@H](C)[C@@H]1O (stereo not given in full)	/	/	/	/	.
Cc1cc(NC(=O)COC(=O)c2ccccc2OCCOc2ccccc2)ccc1Br	.	/	/	/	/
COc1cccc(NC(=O)c2oc3ccc(S(=O)(=O)N(C)C4CCCCC4)cc3c2C)c1	/	/	.	?	/
CCOC(=O)c1cc(C)n(CC2CCC(C(=O)Nc3cccc(C(C)=O)c3)CC2)c1C (stereo not given)	/	/	.	.	/
CCN(CC)c1ccc2cc(-c3nnc(-c4ccccc4)o3)c(=O)oc2c1	1.41µM	.	.	.	.
COc1ccc(N2CCN(C(=O)Cn3cnc4sc(C)c(S(=O)(=O)N5CCCCC5)c4c3=O)CC2)cc1	/	/	.	.	/
COc1cc(OC)c(OC)cc1CN(C)C(c1ccccc1)c1nnnn1-c1ccccc1C (stereo not given)	.	.	.	11µM	.
COc1cccc(/C=C/C(=O)c2ccc[nH]2)c1	7.9µM	.	.	.	.
CC1CCc2c(sc(NC(=S)NC(=O)c3ccccc3)c2C#N)C1 (stereo not given)	11µM	.	.	.	.
NCC(O)(c1ccc(Cl)cc1)c1ccc(Cl)cc1	.	.	.	?	.
COc1ccc(NC(=O)CN(C)C(=O)c2cn(-c3ccccc3)nc2-c2cccs2)cc1	.	.	.	11µM	.
Cc1ccc2c(CNCc3ccco3)cc(=O)oc2c1	7.9µM	.	.	.	.
C=C[C@]1(C)C[C@H]1[C@H](NP(=O)(c1ccccc1)c1ccccc1)c1ccccc1	.	.	.	.	.
Cc1nc(C(=O)Nc2ccccc2)sc1C(=O)Nc1ccccc1	2.8µM	.	.	?	.
O=C(C[n+]1ccccc1Cl)c1ccc(I)cc1	.	/	/	/	/
CN1CCN(C(c2ccc(Cl)cc2Cl)c2sc3nc(-c4ccco4)nn3c2O)CC1 (stereo not given)	/	/	.	.	/
COc1cccc(/C=C/C(=O)Oc2ccc(C(=O)c3ccc(F)cc3)cc2)c1	.	.	.[1.53 µM]	.	.
Fc1ccc(CSc2nc3ccccc3[nH]2)c2ccccc12	.	.	.	10µM	.
SMILES	BRCA1 expr up	Integrin act MD	HEK293 tox	GLP-1R inv ag	GLP-1R agonist
Cc1cc(CNC(=O)c2ccc3nc(Cc4ccccc4F)oc3c2)nn1C	8.9µM	.	.	.	.
Cn1c(C(=O)NC2CCCCC2)cc2sccc21	5.6µM	.	.	.	.
S=C(Nc1nc2c(s1)CCCC2)NC1CC1	6.31µM	.	?	?	.
COc1ccc2c(=O)c(-c3ccccc3)coc2c1	?	.	.	?	.
CN(C)CCNc1oc(-c2ccccc2Cl)nc1S(=O)(=O)c1ccccc1	.	.	.	3.2µM	.
COc1ccccc1CCNC(=O)C(=O)NCC(c1cccnc1)N1CCN(c2ccccc2)CC1 (stereo not given)	/	/	.	.	/
O=C(CCn1cnc2onc(-c3ccc(F)cc3)c2c1=O)Nc1cccc(C(F)(F)F)c1	/	/	.	?	/

Assay outcomes deposited in PubChem BioAssay by National Center for Advancing Translational Sciences (NCATS).
